Screening data as filed in PubChem BioAssay.
Furin inh = human furin inhibitors, primary screen, biochemical, fluorescence intensity; 220,000 compounds, 0.061% hits; inhibition, % at 20 µM or 30 µM; P09958; purified furin, fluorogenic substrate cleavage; AID 463115, 2010; in the data active = inhibition above about 25%
EP2 modulator = EP2 receptor modulators, cAMP readout, primary screen, cell-based, HTRF cAMP, PGE2 stimulation | EP2-expressing cells, cAMP HTRF FRET, PGE2 co-stimulation | induction, % at 25 µM | 260,000 compounds, 0.83% hits | Prostaglandin E2 receptor EP2 subtype (Homo sapiens), P43116;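 active = compounds whose cAMP rise, as percent of the full-agonist control response, exceeds 60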;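 note: rat C6 glioma line stably carrying human EP2 under a CMV promoter; the protocol text gives 20 µM as final concentration; 100% = response of wells given 1 µM PGE2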
Target sequence (P43116 whole entry, looked up): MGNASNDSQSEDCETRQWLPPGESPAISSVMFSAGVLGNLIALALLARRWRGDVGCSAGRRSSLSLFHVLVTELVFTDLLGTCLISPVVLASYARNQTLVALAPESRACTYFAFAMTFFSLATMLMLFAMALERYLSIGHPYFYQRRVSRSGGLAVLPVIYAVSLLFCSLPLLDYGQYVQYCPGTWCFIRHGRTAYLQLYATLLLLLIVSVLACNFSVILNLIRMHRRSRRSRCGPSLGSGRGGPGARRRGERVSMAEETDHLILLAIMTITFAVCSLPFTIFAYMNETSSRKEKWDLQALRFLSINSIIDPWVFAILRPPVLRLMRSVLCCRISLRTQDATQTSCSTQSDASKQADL
HMGR II inh = inhibitors of E. faecalis class II HMGR, primary screen, biochemical, Enterococcus faecalis | HMG-CoA reductase (Enterococcus faecalis, mvaE) | purified E. faecalis HMGR, NADPH absorbance 340 nm kinetic | inhibition, % at 10 µM | 190,000 compounds, 0.41% hits | AID 1066, 2008;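 active = inhibition above a set limit, the median over all tested compounds plus 3 SD, cut at about 9.5% in these data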;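 note: enzyme runs in reverse so mevalonate oxidation gives rising NADPH absorbance; 0% = complete reaction with DMSO and 100% = background rate lacking mevalonate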
EP2 antag = human EP2 receptor antagonists, primary screen, TR-FRET cAMP, C6 glioma cells | inhibition, % at 25 µM | C6 glioma cells expressing human EP2; cells stimulated with saturating PGE2 | Prostaglandin E2 receptor EP2 subtype (Homo sapiens), P43116 | 260,000 compounds, 0.52% hits;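 active = percent inhibition above 40 after rounding to a whole number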;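 note: rat C6 glioma host cells with rolipram phosphodiesterase inhibitor present; the protocol text gives 20 µM as final concentration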
Calpain2 inh = inhibitors of pig calpain II, primary screen, biochemical, fluorogenic peptide substrate, 1536-well; purified calpain II, 30 min; inhibition, % at 16 µM; 220,000 compounds, 0.37% hits; AID 1236, 2008;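 active = inhibition above about 50%, limit read from the data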
Active calls of the source: *; · = no result shown; ! = repeats disagree. Hits are enriched below; roughly 1.9% of the tested compounds scored in any of these assays.

SMILES	Furin inh	EP2 modulator	HMGR II inh	EP2 antag	Calpain2 inh
O=C(NCCc1ccccn1)c1ccc(OC(F)F)cc1	-27.8	-8.6	-7.1	6.5	88.9*
C=CCOc1ccc(Cl)cc1CNC1CCCC1	-31.9	62.2*	-2.2	4.8	3.7
O=C(CSc1nnc2n(Cc3ccc(F)cc3)c3ccccc3n12)NC1CC1	·	15.8	·	9.3	·
CCn1c(COc2ccc(OC)cc2)nnc1SCC(=O)Nc1cc(C)cc(C)c1	·	17.6	·	24.2	·
Cc1cc(C)nc(N/N=C2/CCCC/C2=C\c2ccccc2)n1	-6.6	-54.2	13.6*	4.5	19.0
Cc1ccc(C)c2[nH]c(=O)c(CN(CCO)C(=O)Nc3ccccc3)cc12	·	-39.5	·	8.1	·
CCOC(=O)c1c(NC(=O)CN2CCOCC2)sc(C(=O)NC)c1C	0.2	-0.2	-0.4	1.5	-2.2
COc1ccc(/C=N/NC(=O)C(C)Sc2ccccn2)cc1[N+](=O)[O-] (stereo not drawn)	-35.9	-31.4	14.5*	3.7	13.3
COc1c(C)cccc1C(=O)NC(=S)Nc1cccc2nsnc12	-12.2	-79.8	-6.1	129.3*	-1.5
CCC(=O)N1CCN(c2ccc(NC(=O)c3ccc([N+](=O)[O-])o3)cc2Cl)CC1	2.0	-40.6	0.3	24.9	17.1
O=C1c2ccccc2[C@@H]([C@H]2c3ccccc3C(=O)c3cc(Br)ccc32)c2ccc(Br)cc21	·	4.3	·	53.9*	·
Cc1cc(C=O)c2c(c1)C=CC1(Oc3ccccc3C(=O)N1C)O2 (stereo not drawn)	-13.8	38.3	18.6*	·	-24.8
NCCSc1nc(-c2ccccc2)c(-c2ccccc2)o1	·	42.1	·	9.6	·
COc1ccc(CNc2nc3c(c(=O)n(Cc4ccc(F)cc4)c(=O)n3C)n2C)cc1	-9.3	3.1	-10.1	6.0	80.3*
O=C(/C=C/c1ccccc1)NC1CC2CCCC(C1)N2Cc1cccs1 (stereo not drawn)	·	-97.0	·	49.1*	·
O=C(NCCc1nc2ccccc2[nH]1)/C(=C/c1ccco1)NC(=O)c1ccccc1Br	-21.3	38.9	0.9	7.4	0.9
O=S(=O)(NCc1ccc2c(c1)OCO2)c1ccc(S(=O)(=O)NC2CCCCC2)cc1	·	-80.9	·	11.9	·
O=C(COC(=O)c1cc(Cl)ccc1[N+](=O)[O-])NCc1ccc(Cl)cc1Cl	2.2	-43.8	-2.4	4.3	57.1*
CCCN1CC=C2C(C#N)=C(N)C(C#N)(C#N)C(CC)C2C1 (stereo not drawn)	·	-11.1	·	16.0	·
Cc1cc(-c2cc(N)c(=O)n(CC(=O)Nc3ccc(OC(F)(F)F)cc3)n2)c(C)o1	·	-50.6	·	5.2	·
CCc1cc2cc(C)c(C)cc2nc1SCC(=O)Nc1ccc2c(c1)OCO2	·	6.5	·	14.3	·
CCCc1nc2sc3c(=O)[nH]cnc3c2c2c1CCCC2	-12.5	71.7*	·	7.3	-25.9
O=c1[nH]c(=S)n(-c2ccccc2F)c(O)c1/C=C1\C=Nc2ccccc21	·	-99.0	·	116.2*	·
C#CCOCC1Cc2c(C)nn(C(N)=S)c2O1 (stereo not drawn)	·	-0.5	·	12.2	·
Cc1cc(C)n(C(=O)CCCCCCCCC(=O)n2nc(C)cc2C)n1	-15.8	60.8*	-4.8	0.8	2.5
SMILES	Furin inh	EP2 modulator	HMGR II inh	EP2 antag	Calpain2 inh
O=S(=O)(c1ccc(Br)cc1)N1CCN(S(=O)(=O)c2ccc(Br)cc2)CC1	·	-1.4	·	41.6*	·
CC(=O)Nc1ccc(S(=O)(=O)NCC2CCC(C(=O)NCCC3=CCCCC3)CC2)cc1 (stereo not drawn)	-29.3	-9.7	2.1	19.8	52.4*
O=C(NC1CCN(C(=O)NC2CCCCC2)CC1)c1ccc(F)cc1	·	-4.4	·	6.7	·
CC(C)C[C@H](NC(=O)c1nc[nH]c1C(=O)NCCCCCNC(=O)OC(C)(C)C)C(=O)OC(C)(C)C	0.1	-28.7	-4.0	1.0	51.4*
Clc1ccc(CN2CCCN(Cc3ccc(Cl)cc3)C2c2cc3ccccc3c3ccccc23)cc1	·	12.3	·	51.1*	·
CC(=O)c1cccc(NC(=O)CSc2nc3c(c(=O)n(C)c(=O)n3C)n2C)c1	·	3.9	·	13.3	·
c1ccc(-n2ncc3c(NCc4cccs4)ncnc32)cc1	-17.3	-8.1	-1.1	11.3	64.1*
CCOc1ccc(/C(O)=C2/C(=O)C(=O)N(CC3CCCO3)C2c2ccco2)cc1 (stereo not drawn)	-26.0	32.9	28.6*	16.1	8.9
Cc1onc(-c2c(Cl)cccc2Cl)c1C(=O)Nc1cccc2nsnc12	·	9.8	·	7.5	·
CCOC(=O)CSc1nc2ccc(Nc3nc(N4CCOCC4)nc(N4CCOCC4)n3)cc2s1	-22.9	-34.2	-8.3	72.4*	-44.8
O=C(NCCN1CCC(O)(c2cccc(F)c2)CC1)c1ccc2c(c1)OCO2	·	-35.6	·	7.5	·
CCOC(=O)c1cc(-c2ccc(F)cc2)n(CCC(=O)NC2CCN(Cc3ccccc3)CC2)c1C	-32.4	-0.4	-5.8	13.2	-19.8
NS(=O)(=O)c1cc(Br)c(N=Nc2ccc(O)c3ncccc23)c(Br)c1	·	-16.6	·	46.5*	·
O=C=Nc1ccc(Cc2ccc(N=C=O)cc2)cc1 (tested in a mixture with another compound)	·	10.0	·	45.1*	·
CCOc1cccc(N2C(=O)/C(=C/c3ccccc3O)C(=O)NC2=S)c1	·	-36.1	·	5.8	·
CCc1ccc(CCC(=O)Nc2ccc(C)cc2)o1	·	3.2	·	5.2	·
COc1ccc(NC(=O)CSc2nc3cc4c(cc3cc2C)OCO4)cc1	·	-95.5	·	16.1	·
Cc1ccc(C)c(NC(=O)Cc2ccc(S(=O)(=O)N3CCCCC3)s2)c1	-12.5	-3.9	-1.3	6.7	14.5
Cn1c(=O)c2c(nc(N3CCCC3)n2Cc2ccc(Cl)cc2)n(C)c1=O	·	10.2	·	8.4	·
Cc1cc(C)cc(Nc2c(F)c(F)c(F)c(F)c2C(=O)O)c1	-22.9	25.3	9.6*	4.3	-13.2
CN1[C@@H]2CC(OC(=O)[C@@H](CO)c3ccccc3)C[C@H]1[C@H]1O[C@H]12 (stereo partly drawn)	·	24.0	·	51.8*	·
CCc1nc(N2CCCC(C)C2)c2oc3ccccc3c2n1 (stereo not drawn)	-19.8	61.2*	-5.3	6.6	19.9
C=C(C)Cn1c(COc2ccccc2)nc2ccccc21	·	68.9*	·	10.9	·
C[C@@]12CC[C@@H]3[C@H](CC=C4C[C@@H](O)CC[C@@]43C)[C@H]1CC[C@H]2N(CCO)CCO	·	9.9	·	49.0*	·
Cc1cc(N2CCOCC2)ccc1CN1CCC2(CC1)NC(=O)c1ccccc1O2	·	-23.1	·	1.7	·
Cc1cc2cc(CN(CC3CCCO3)S(=O)(=O)c3c(C)ccc4nsnc34)c(=O)[nH]c2cc1C (stereo not drawn)	·	5.8	·	6.4	·
COc1ccc2[nH]c(=O)c(C(c3nnnn3CC3CCCO3)N3CCOCC3)cc2c1 (stereo not drawn)	·	16.9	·	8.4	·
CCNC(=S)/N=C(/Nc1ccccc1)Nc1nc(C)cc(C)n1	-6.6	69.8*	·	7.1	4.2
